# Sampled rows, rich in hits. Any-hit rate of the full collection: about 3.6%.
# Pf apPOL block: Pf-apPOL DNA polymerase inhibition | Recombinant Pf-apPOL, molecular beacon fluorescence, 1.5 h | inhibition, % at 10 µM | hit rate 0.25% among 210,000 | AID 1794808
# mHTT-CaM PPI inh: mHTT-calmodulin interaction abrogation | AID 1671202 | P42858 | hit rate 3.6% among 190,000 | inhibition, % at 15 µM | AlphaScreen His-mHTT/GST-CaM binding, luminescence;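 further: 0% = both proteins with DMSO and 100% = one protein alone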
# Target sequence (P42858 whole entry, looked up, stated change not applied): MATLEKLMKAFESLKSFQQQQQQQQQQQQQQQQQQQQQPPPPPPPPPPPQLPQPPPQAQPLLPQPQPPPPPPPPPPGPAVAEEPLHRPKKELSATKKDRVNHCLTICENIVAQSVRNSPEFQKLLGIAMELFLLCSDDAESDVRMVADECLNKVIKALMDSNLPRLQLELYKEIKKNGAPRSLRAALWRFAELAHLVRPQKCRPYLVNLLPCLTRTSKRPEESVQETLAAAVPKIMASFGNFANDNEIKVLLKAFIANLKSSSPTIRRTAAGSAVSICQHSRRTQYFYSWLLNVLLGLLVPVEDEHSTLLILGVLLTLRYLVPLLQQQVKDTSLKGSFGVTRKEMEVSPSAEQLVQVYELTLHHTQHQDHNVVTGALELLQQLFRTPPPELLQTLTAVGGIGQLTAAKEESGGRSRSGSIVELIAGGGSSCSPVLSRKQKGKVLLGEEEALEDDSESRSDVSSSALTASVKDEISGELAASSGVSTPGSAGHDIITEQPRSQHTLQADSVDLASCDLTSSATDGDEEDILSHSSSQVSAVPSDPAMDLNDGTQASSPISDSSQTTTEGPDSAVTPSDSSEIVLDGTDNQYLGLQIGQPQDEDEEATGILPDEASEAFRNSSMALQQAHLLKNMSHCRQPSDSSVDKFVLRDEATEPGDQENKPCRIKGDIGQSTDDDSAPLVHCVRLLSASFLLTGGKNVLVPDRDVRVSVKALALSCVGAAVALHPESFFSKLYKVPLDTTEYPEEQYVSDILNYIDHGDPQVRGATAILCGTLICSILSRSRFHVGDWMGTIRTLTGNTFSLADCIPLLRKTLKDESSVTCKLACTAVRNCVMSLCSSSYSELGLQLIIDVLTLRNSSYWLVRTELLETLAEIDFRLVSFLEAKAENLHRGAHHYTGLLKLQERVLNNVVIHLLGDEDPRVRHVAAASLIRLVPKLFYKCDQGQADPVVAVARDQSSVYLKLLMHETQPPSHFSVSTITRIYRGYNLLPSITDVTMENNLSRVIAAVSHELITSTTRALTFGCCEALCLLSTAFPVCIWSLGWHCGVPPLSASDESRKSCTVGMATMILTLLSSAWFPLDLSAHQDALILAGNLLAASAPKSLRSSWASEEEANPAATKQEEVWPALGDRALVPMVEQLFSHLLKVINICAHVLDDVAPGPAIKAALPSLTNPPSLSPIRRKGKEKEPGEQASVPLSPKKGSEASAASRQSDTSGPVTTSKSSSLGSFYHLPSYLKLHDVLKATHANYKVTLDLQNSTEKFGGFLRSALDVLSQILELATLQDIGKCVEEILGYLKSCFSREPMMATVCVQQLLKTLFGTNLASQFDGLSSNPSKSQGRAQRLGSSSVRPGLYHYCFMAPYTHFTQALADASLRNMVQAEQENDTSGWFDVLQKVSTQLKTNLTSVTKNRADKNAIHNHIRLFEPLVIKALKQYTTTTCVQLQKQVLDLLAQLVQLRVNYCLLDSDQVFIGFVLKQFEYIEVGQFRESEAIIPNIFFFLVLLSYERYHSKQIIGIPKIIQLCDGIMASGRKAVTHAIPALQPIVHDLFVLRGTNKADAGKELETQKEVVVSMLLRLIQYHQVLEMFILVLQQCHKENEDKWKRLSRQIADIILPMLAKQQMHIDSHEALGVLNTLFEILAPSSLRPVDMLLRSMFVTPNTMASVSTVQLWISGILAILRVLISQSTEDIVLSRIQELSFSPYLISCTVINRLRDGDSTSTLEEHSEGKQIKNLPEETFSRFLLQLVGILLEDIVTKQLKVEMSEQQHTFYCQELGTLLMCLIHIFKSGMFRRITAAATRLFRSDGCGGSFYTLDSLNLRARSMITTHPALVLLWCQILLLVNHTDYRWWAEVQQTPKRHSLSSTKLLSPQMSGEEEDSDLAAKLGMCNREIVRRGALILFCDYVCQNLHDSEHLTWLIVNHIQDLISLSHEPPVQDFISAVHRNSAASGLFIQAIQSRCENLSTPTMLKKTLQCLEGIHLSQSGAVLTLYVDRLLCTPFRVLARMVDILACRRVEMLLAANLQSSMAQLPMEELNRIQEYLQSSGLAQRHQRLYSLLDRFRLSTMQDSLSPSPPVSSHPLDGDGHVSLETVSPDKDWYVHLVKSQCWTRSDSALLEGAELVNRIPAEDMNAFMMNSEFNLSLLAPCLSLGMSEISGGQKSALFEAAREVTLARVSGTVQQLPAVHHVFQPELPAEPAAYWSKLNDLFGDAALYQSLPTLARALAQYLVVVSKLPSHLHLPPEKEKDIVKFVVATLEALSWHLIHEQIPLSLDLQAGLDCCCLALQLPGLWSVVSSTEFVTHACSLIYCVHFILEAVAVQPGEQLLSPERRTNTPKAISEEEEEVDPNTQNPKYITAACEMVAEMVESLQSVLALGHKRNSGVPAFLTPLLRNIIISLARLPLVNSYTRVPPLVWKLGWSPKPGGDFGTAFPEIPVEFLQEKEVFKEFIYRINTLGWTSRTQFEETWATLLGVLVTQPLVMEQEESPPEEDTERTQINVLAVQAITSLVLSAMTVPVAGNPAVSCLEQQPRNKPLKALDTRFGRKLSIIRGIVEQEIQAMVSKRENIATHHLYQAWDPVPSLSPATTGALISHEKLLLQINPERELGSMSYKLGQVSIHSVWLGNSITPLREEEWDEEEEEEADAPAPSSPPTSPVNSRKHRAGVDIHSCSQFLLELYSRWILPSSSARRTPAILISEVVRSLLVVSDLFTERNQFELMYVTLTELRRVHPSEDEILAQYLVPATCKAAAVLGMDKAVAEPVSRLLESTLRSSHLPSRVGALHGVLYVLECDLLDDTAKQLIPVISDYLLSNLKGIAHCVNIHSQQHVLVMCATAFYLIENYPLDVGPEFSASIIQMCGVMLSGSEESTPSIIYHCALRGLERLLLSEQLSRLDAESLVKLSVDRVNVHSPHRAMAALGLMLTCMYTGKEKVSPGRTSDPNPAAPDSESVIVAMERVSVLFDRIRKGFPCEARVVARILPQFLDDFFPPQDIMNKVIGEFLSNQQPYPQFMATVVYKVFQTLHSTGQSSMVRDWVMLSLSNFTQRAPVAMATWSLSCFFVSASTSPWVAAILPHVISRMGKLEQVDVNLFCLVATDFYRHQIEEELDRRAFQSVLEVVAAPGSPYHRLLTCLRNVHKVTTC
# Numbers without * were called inactive; . = not tested or not shown; ! = a repeat was not active. No stated cut-off is given here; in the data, active means inhibition above about 50%; inactive means the rest.
SMILES,Pf apPOL block,mHTT-CaM PPI inh
CCN1CCc2[nH]c3ccc(NC(=O)C(C)(C)C)cc3c2C1,0.7,-5.6
COc1ccc([N+](=O)[O-])cc1NC(=O)C1CC(=O)NC(=N)S1 (centres undefined),58.7*,1.0
COC(CN(C)C(=O)c1ccc2c(c1NCCO)C(=O)c1ccccc1C2=O)OC,-4.4,30.0
O=C1CC(=Nc2ccc(Br)cc2)NN1c1ccccc1,-8.8,77.0*
COc1ccccc1CN1COc2ccc3c(c2C1)OC(=Cc1cccnc1)C3=O,-10.5,3.1
CN(CCCNC(=O)C1CCN(c2ccc(N3CCCCC3)nn2)CC1)c1ccccc1,-9.1,54.4*
COCC(=O)N1CCCC2(C1)Nc1ccccc1NC2=NC1CCCC1 (centres undefined),-2.9,38.3
O=C(Nc1nc(-c2cc(Cl)ccc2Cl)cs1)c1ccc(N2C(=O)CCC2=O)cc1,-0.1,-5.9
COc1ccc(-c2nc3ccccn3c2NC(=O)C(Cl)Cl)cc1,1.4,18.6
COc1cc(/C=C(\C#N)c2nn(CCO)c(N)c2C#N)cc2c1OCO2,-4.5,0.7
COc1cc(OC)c(C2C(C#N)=C(N)SC(N)=C2C#N)cc1OC,.,70.5*
COc1cccc(CN2COc3ccc4c(c3C2)OC(=Cc2cc(OC)c(OC)c(OC)c2)C4=O)c1,8.0,11.0
C=CCc1cc(OC)ccc1OCC(O)CN1CCN(c2ccccc2F)CC1 (centres undefined),0.7,14.3
CCCNC(=O)c1cc2c(n1C)CCN(Cc1cccc(C)c1)C2,9.5,22.6
Cc1cc(NC(=O)CSc2nnc(-c3ccco3)c(-c3ccco3)n2)no1,-5.1,69.0*
O=C1CC(c2ccco2)CC2=C1C(c1ccc(Cl)cc1)C1=C(N2)c2ccccc2C1=O (centres undefined),-3.2,64.0*
Cc1ccc([N+](=O)[O-])cc1NC(=O)C(=O)NCC1CCCO1 (centres undefined),1.7,-1.0
Cc1ccc(Cc2c(C)nc3nc(SCC(=O)NC4CCCC4)nn3c2C)cc1,0.0,3.0
Cc1sc(N)nc1-c1c[nH]c2ccccc12,-11.6,94.5*
NC(=O)c1[nH]ncc1[N+](=O)[O-],.,-5.7
COc1cccc(NC(=O)N2CCN(C)c3ccccc32)c1,0.4,53.1*
CC(C)(C)c1cc(C(c2ccccn2)N2CCCCC2)cc(C(C)(C)C)c1O (centres undefined),-4.6,77.2*
COc1cccc(S(=O)(=O)N2CCCN(C3CCN(CC4CC4)C3=O)CC2)c1 (centres undefined),-1.3,3.6
O=C(CC1Sc2ccccc2NC1=O)Nc1ccccc1SC(F)(F)F (centres undefined),-7.1,6.0
COCCC(=O)N1CCCn2nc(-c3cccnc3)cc2C1,-2.3,1.1
SMILES,Pf apPOL block,mHTT-CaM PPI inh
O=C1NCCN(Cc2ccccc2)C1=O,-6.3,-1.3
Cc1[nH]c2ccccc2c1-c1csc(-c2cccnc2)n1,-0.4,33.0
CC(C)C(=O)N1CCCC(c2ccnc(Nc3ccccc3)n2)C1 (centres undefined),-4.5,33.5
CCNc1cc(NCCNS(=O)(=O)c2cccnc2)nc(C)n1,-0.8,-6.3
O=C(c1ccc2ncnc(N3CCCC3)c2c1)N1CCN(c2ccccc2F)CC1,1.0,3.5
CCCCC[C@H]1CN(CCCC)C(=O)[C@@H]1CC(=O)NCc1ccccc1,-9.6,11.6
O=C(Nc1nccs1)c1ccc2c(c1)OCO2,-10.8,-4.3
Cc1cc(C)cc(-n2ccnc2SCC(=O)Nc2cccc(C(F)(F)F)c2)c1,4.2,52.0*
NC(=O)Cn1nc2c3c(cccc3c1=O)-c1ccccc1-2,60.8*!,1.0
COc1ccc(NC(=O)N2CCC3(CC2)Nc2ccccc2-n2cccc23)c(OC)c1,6.2,63.5*
O=S(=O)(NCCc1ccccc1)c1ccc(Cl)cc1,0.0,-7.0
CC(=O)N1CCCC(c2ccnc(Nc3cccc(C)c3)n2)C1 (centres undefined),-6.8,10.9
O=C(Nc1c2c(nc3c1CCC3)CCCC2)C1CCCCC1,1.6,4.0
O=C(NCCCn1ccnc1)C1CN(C(=O)c2ccc(F)c(F)c2)C1,6.1,-7.7
O=C(Nc1ncccn1)c1c(O)c2cccc3c2n(c1=O)CCC3,-6.5,56.0*
COc1ccc(-c2nnc(C)c(NCc3ccccc3)n2)cc1,-4.0,41.0
CCOc1cc(/C=C2/C(=O)ON=C2C)ccc1OCc1cccc(Cl)c1,-5.6,99.0*
COc1ccc(-c2nc3cccnc3n2C2CCN(C(=O)c3ccc(Cl)s3)C2)cc1 (centres undefined),-2.9,70.3*
COc1cc(C=Nc2ccc(Nc3ccccc3)cc2)ccc1O,-3.5,92.0*
CCCN1CCN(C(=O)c2cccc3[nH]cc(CN4CCSCC4)c23)CC1,-4.1,16.1
CCn1c(=O)c(C(=O)NCc2cc(F)ccc2F)nc2cccnc21,-2.6,-2.1
COc1ccc(Cl)cc1CN1CCN(c2ccc(N3C(=O)COCC3=O)cc2[N+](=O)[O-])CC1,-8.5,79.0*
CCCCOc1ccc(S(=O)(=O)NCc2ccc3c(c2)OCO3)cc1,-18.4,-0.6
CCC(=O)NC(c1ccccc1Cl)c1cc([N+](=O)[O-])c2cccnc2c1O (centres undefined),-3.2,100.0*
Cc1nc(C)c(Cc2ccc(Cl)cc2)c(N2CCN(C(=O)C3CCC3)CC2)n1,3.2,92.9*
SMILES,Pf apPOL block,mHTT-CaM PPI inh
COc1ccc(-c2ncc(NC(=O)C3CCCO3)cn2)cc1 (centres undefined),2.5,-8.3
Cc1cccc(C2=NN(c3ccccc3)[C@H](CO)[C@H]2c2ccc(F)cc2)c1,-6.7,81.2*
COc1ccc2c(c1)CN(c1ccc(C)cc1)CO2,0.1,53.0*
COc1ccc(Nc2ncc3c(n2)CCN(Cc2cc(Br)cs2)C3)cc1,-8.6,66.4*
CCC(=O)N(c1ccccc1)C1CC(C)Nc2ccccc21 (centres undefined),-0.2,16.4
COc1ccc(CN2CCCC2c2cc(C)no2)cc1 (centres undefined),2.2,6.3
O=C(CN(c1ccc(F)cc1)S(=O)(=O)c1ccccc1)N1CCCC1,-0.7,1.6
O=C(Nc1cccn2cnnc12)c1cccc(C(F)(F)F)c1,-4.0,-4.0

# Screening data (PubChem)
